Data on 13 compounds can be found in PubChem BioAssay.

Results filed as inconclusive are left out. For some assays here: Measured potencies and affinities stand elsewhere. Activity calls are given as the source filed them.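 Rule for the calls, unless noted: active = luciferase signal above three times the same-plate solvent-only control wells; inactive = the rest.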

In assay [1] the target is Mitogen-activated protein kinase 7 (Homo sapiens) (UniProt Q13164). The assay is described as follows: ERK5 transactivation activators in reporter cells, primary screen, cell-based, HTS (AID 1508626).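 Note: luciferase driven by Gal4-ERK5 fusion binding five Gal4 sites before minimal TATA.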 The note with it: HeLa Gal4-ERK5 transactivation, 18 h, at 5 µM, stronger effect = higher value.
Assay [2] in a line: liver-stage malaria parasite growth inhibition, primary screen, cell-based, HepG2, luciferase luminescence, HepG2 viability (AID 624349; in the data active = parasite load remaining mostly below about 12%, no sharp cut-off; inactive = mostly above about 10%;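 note: 100% = mean of DMSO negative control wells on the same plate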). The note with it: P. berghei liver stage in HepG2, luciferase luminescence, concentration not given here; parasite load remaining: stronger effect = lower value; viability: measured here: HepG2 viability without parasites.
Assay [3] can be described thus: polyglutamine-triggered caspase-3 activation inhibitors, cell-based (AID 1583). Particulars: polyglutamine-induced caspase-3 activation, cell assay; stronger effect = higher value;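 tested at 10 µM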.
Assay [4] is described as follows: suppressors of polyQ aggregation in yeast, 75Q-TubU reporter (AID 1593). The note with it: Yeast 75Q polyglutamine aggregation reporter.
Assay [5] can be described thus: rescue of polyQ-huntingtin neuronal dysfunction in worms, whole organism, C. elegans mechanosensory neurons, N-terminal huntingtin (AID 1599). Particulars: touch response, stronger effect = higher value.
Assay [6] in a line: inhibitors of mitochondrial cytochrome c release, biochemical, purified mitochondria (AID 1603).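 Note: mouse liver mitochondria challenged with calcium chloride; signal normalized to the plate average as 100%.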 Particulars: stronger effect = lower value.
Assay [7] can be described thus: inhibitors of polyQ protein aggregation (AID 1604). Particulars: polyglutamine-induced protein aggregation inhibition assay; stronger effect = higher value; tested at 2.5 µM.
A short description of assay [8]: protection against mutant huntingtin cytotoxicity, PC12 cells, LDH release (AID 1610). Particulars: PC12 mutant huntingtin toxicity, final LDH at 4 uM, stronger effect = lower value. (In general: Release of lactate dehydrogenase indicates damage to the cell membrane.)
Assay [9] is described as follows: enhancers of glutamate uptake in motor neurons, MN-1 cell line (AID 1612).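 Note: tested at 1 µM final; 0% = mean of DMSO vehicle wells on each plate; positive means more glutamate uptake than control and negative means less.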 The note with it: MN-1 motor neuron cells, stronger effect = higher value.
The nature of assay [10]: reducers of polyQ inclusions in PC12 cells, cell-based, NGF-treated PC12, GFPQ80 (AID 1614).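 Note: lower means fewer inclusions and 0 means no inclusions at all.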 Particulars: PC12 NGF-treated GFP-polyQ80 inclusion reduction.
Assay [11] in a line: suppressors of polyglutamine aggregation in yeast, 75Q-TubH (AID 1616). The note with it: S. cerevisiae 75Q-TubH polyglutamine aggregation suppression; stronger effect = higher value.
Assay [12] is described as follows: enhancers of SMN2 over SMN1 splicing, cell-based, SMN2/SMN1 luciferase reporters (AID 1598; call rule not given here). Particulars: SMN2 vs SMN1 luciferase splicing reporter cells, at 10 µM; SMN1 luciferase ratio: measured here: SMN1 luciferase reporter average; SMN2 luciferase ratio: measured here: SMN2 luciferase reporter average, stronger effect = higher value; SMN2/SMN1 luciferase ratio: stronger effect = higher value. A general note: Reporter assays use an easily measured gene product as a stand-in for the process of interest.

As usually defined, the viability is a read-out of living cells in per cent, often relative to untreated cells. Usually inhibition stands for the drop in the measured response relative to a control, in per cent.

Sequence of Mitogen-activated protein kinase 7 (Homo sapiens) (Q13164 whole entry, looked up, the tested form may be a part): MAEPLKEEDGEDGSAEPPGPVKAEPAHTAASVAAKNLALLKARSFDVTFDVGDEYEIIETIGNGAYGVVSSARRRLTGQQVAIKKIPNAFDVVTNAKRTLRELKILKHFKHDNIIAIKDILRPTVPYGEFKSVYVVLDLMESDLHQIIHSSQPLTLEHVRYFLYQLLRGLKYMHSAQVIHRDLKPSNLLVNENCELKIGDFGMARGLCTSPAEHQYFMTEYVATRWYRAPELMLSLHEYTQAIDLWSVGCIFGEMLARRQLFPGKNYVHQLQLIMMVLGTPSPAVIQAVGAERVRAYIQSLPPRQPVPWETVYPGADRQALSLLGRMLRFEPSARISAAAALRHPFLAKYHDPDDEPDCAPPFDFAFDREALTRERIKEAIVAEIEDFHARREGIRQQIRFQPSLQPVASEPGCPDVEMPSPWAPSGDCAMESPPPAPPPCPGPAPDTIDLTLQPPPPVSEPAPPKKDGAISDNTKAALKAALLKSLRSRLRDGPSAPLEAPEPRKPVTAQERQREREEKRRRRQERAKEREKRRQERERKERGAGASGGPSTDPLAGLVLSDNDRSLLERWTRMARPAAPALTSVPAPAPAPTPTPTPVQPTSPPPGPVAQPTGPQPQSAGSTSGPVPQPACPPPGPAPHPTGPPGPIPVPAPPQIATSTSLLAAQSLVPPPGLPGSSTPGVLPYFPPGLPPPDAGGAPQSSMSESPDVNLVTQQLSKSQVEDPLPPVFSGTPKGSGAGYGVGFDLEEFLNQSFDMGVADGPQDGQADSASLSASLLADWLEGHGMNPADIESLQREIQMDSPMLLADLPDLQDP

For `COc1ccc(-c2cc(=O)c3c(O)c(OC)c(OC)c(OC)c3o2)cc1`, the luciferase signal in [1] is 120 AU (inactive).

Turning to `O=c1c(O)c(-c2ccc(O)c(O)c2)oc2c(O[C@@H]3O[C@H](CO)[C@@H](O)[C@H](O)[C@H]3O)c(O)cc(O)c12`, in assay [1], the luciferase signal is 36 AU (inactive).

As for `CC1=CC(=O)CC(C)(C)C1(O)/C=C/C(C)=C\C(=O)O` (configuration not stated), in [2], the parasite load remaining was 91.5% (inactive) and the viability is 73.1%. The luciferase signal in [1] is 48 AU (inactive).

In the case of `CC(NC(=O)C(NC(=O)OCc1ccccc1)C(C)C)C(=O)NC(CC(=O)O)C(=O)OC(F)F` (configuration not stated), the inhibition in assay [3] came to 59.7%. In assay [4], this compound yielded a score of 1.09. Further, the rescue above control in [5] was -1.19. The cytochrome c release ratio in assay [6] was 0.97. In addition, the inhibition of aggregation in [7] stood at 0.68%. Further, the normalised LDH release in assay [8] was found to be 0.83. In addition, the glutamate uptake change in assay [9] came out at 2.37%. The same compound registered an inclusion score in [10] of 2. Moreover, the aggregation suppression score in assay [11] is 1.2.

Turning to `O=S(=O)([O][Al])OC[C@H]1O[C@@](COS(=O)(=O)[O][Al])(O[C@H]2O[C@H](COS(=O)(=O)[O][Al])[C@@H](OS(=O)(=O)[O][Al])[C@H](OS(=O)(=O)[O][Al])[C@H]2OS(=O)(=O)[O][Al])[C@@H](OS(=O)(=O)[O][Al])[C@@H]1OS(=O)(=O)[O][Al]`, the luciferase signal in [1] was 84 AU (inactive).

On to `CC[C@H](CC[C@@H](C)[C@H]1CC[C@H]2[C@@H]3CC[C@H]4C[C@@H](O)CC[C@]4(C)[C@H]3CC[C@]12C)C(C)C`, for which the luciferase signal in assay [1] was 12 AU (inactive).

As to `C[C@H](CCC(=O)O)[C@H]1CC[C@H]2[C@@H]3CC[C@@H]4CCCC[C@]4(C)[C@H]3CC[C@]12C`, the luciferase signal in assay [1] was 36 AU (inactive).

For the compound `CO/N=C1\C[C@]2(C[C@@H]3C[C@@H](C/C=C(\C)C[C@@H](C)/C=C/C=C4\CO[C@@H]5[C@H](O)C(C)=C[C@@H](C(=O)O3)[C@]45O)O2)O[C@H](/C(C)=C/C(C)C)[C@H]1C`, the luciferase signal in [1] is 40 AU (inactive).

For `CC(=O)OCC(=O)[C@@]1(O)CC[C@H]2C3CCC4=CC(=O)CCC4(C)[C@@]3(F)[C@@H](O)CC21C` (some centres not stated), in [3], the inhibition amounted to 9.6%. Further, the score in [4] was 1. The compound further yielded a rescue above control in [5] of 20.3. For the same compound, the cytochrome c release ratio in assay [6] was determined as 0.71. The compound further returned an inhibition of aggregation in assay [7] of 88.9%. Also, the glutamate uptake change in [9] was found to be 7.44%. Further, the inclusion score in assay [10] came out at 2. Moreover, the aggregation suppression score in assay [11] was determined as 1.14.

As for `CC(=O)[C@H]1CC[C@H]2[C@@H]3CCC4=CC(=O)CC[C@]4(C)[C@H]3C(OC(=O)CCC(=O)O)C[C@]12C` (some centres not stated), the luciferase signal in assay [1] was 60 AU (inactive).

In the case of `CCCCC(=O)OC1(C(=O)CO)C(C)CC2C3CCC4=CC(=O)C=CC4(C)[C@@]3(F)[C@@H](O)CC21C` (some centres not stated), the inhibition in assay [3] is 9.05%. Also, the score in [4] was -0.8. In assay [5], this compound registered a rescue above control of -0.98. Moreover, in assay [6], the cytochrome c release ratio came out at 1.65. In addition, the inhibition of aggregation in assay [7] came out at 82%. The normalised LDH release in [8] came out at 0.899. For the same compound, the glutamate uptake change in assay [9] is 9.55%. The compound also had an aggregation suppression score in assay [11] of 1.32.

For `CC(=O)O[C@H]1CC[C@@]2(C)[C@@H](CC[C@@H]3[C@@H]2CC(=O)[C@]2(C)[C@@H]4[C@H](C[C@@H]32)O[C@]2(CC[C@@H](C)CO2)[C@H]4C)C1`, in assay [1], the luciferase signal was 56 AU (inactive).

In the case of `CC[C@@]1(O)C[C@H](OC2CC(N(C)C)C(OC3CC(O)C(OC4CCC(=O)C(C)O4)C(C)O3)C(C)O2)c2c(cc3c(c2O)C(=O)c2c(O)cccc2C3=O)[C@H]1C(=O)OC` (some centres not stated), the inhibition in assay [3] was -23.8%. The compound further gave a score in [4] of 0.51. Moreover, in [12], the SMN1 luciferase ratio came out at 1.26, the SMN2/SMN1 luciferase ratio is 1.34 (active) and the SMN2 luciferase ratio amounted to 1.64. Also, in [5], the rescue above control came out at 0. Further, the cytochrome c release ratio in assay [6] came to 4.02. In assay [7], the inhibition of aggregation is 1.96%. The normalised LDH release in assay [8] amounted to 0.363. The glutamate uptake change in assay [9] was 47.8%. This compound displayed an aggregation suppression score in assay [11] of 0.557.
